High-throughput results (PubChem BioAssay)
In the library only some 3.7% were active in any assay of this set; here they are far more common.
tim10-1 inh: growth inhibitors of tim10-1 mutant yeast | S. cerevisiae tim10-1 ts strain growth, BacTiter-Glo, 24 h | inhibition, % at 20 µM | 330,000 compounds, 2.2% hits | AID 463190;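 active means inhibition of at least 40%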;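 further: mutant grown at 25 °C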
PfHsp90 yeast 2: growth inhibition of yeast expressing Plasmodium Hsp90; 310,000 compounds, 0.32% hits; S. cerevisiae expressing PfHsp90, BacTiter-Glo ATP, 48 h; yeast lacking PDR1 and PDR3 efflux regulators; inhibition, % at 9.4 µM;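 active means every replicate shows inhibition above about 80%, whatever the replicate mean, limit read from the data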
V-ATPase pH: yeast V-ATPase proton transport regulation by pHLuorin. S. cerevisiae, pHLuorin cytosolic pH fluorescence. response, % at 10 µM. 350,000 compounds, 0.37% hits; in the data active means response mostly above about 7.3%, no sharp cut-off; inactive means mostly below about 5.4%; further: actives read high
TIM10 inh: TIM10 yeast growth inhibition; S. cerevisiae TIM10 strain growth, BacTiter-Glo luminescence, 24 h; 330,000 compounds, 1.4% hits; inhibition, % at 10 µM;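 active means inhibition of 40% or more at the single tested concentration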;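 further: wild-type TIM10 isogenic control strain grown at permissive 25 °C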
tim23-1 inh: tim23-1 yeast growth inhibition | inhibition, % at 20 µM | 330,000 compounds, 1.3% hits | S. cerevisiae tim23-1 growth, BacTiter-Glo luminescence, 24 h | AID 463212;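 active means growth inhibition of the mutant yeast at or above 50%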;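 further: temperature-sensitive mutant grown at 25 °C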
tim23-1 confirm: tim23-1 yeast growth inhibition, confirmed; shares compounds with tim23-1 inh; S. cerevisiae tim23-1 growth, BacTiter-Glo luminescence, 24 h; inhibition, % at 20 µM; 4,400 compounds, 83% hits; AID 463218;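 active means inhibition above about 39% in either of two replicate wells at 20 µM, limit read from the data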;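 further: temperature-sensitive tim23-1 mutant grown at 25 °C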
Hits are given with their value; i = inactive; nt = no result shown.

SMILES	tim10-1 inh	PfHsp90 yeast 2	V-ATPase pH	TIM10 inh	tim23-1 inh	tim23-1 confirm
CCOc1ccc(NS(=O)(=O)c2ccc(-c3cnc(C4CC4)o3)cc2)cc1	i	i	i	i	51.3	44.3
O=C(c1ccccc1)c1ccc(N2CCN(C(=O)c3cccc(F)c3F)CC2)c(F)c1	i	i	i	i	i	nt
CCN(CC(=O)Nc1ccccc1OC)C(=O)c1ccc2[nH]c3c(c2c1)CC(C)CC3 (stereo not given)	i	nt	i	i	i	nt
Cc1ccc2nc(N/N=C\c3ccc([N+](=O)[O-])o3)nc(-c3ccccc3)c2c1	i	i	i	i	67	i
N#C/C(=C\c1ccc(Cl)cc1)C(=O)NC1CC1	i	i	i	i	56.3	51.6
CC1(c2ccccc2)NC(=O)N(CC(=O)N(c2ccccc2)C2CCS(=O)(=O)C2)C1=O (stereo not given)	i	nt	i	i	i	nt
CCn1nc(NC(C)=O)c2cc3cccc(C)c3nc21	i	i	i	i	i	nt
Cc1cc([N+](=O)[O-])cc(/C=N/n2c(C)nc3ccccc3c2=O)c1O	i	i	i	i	79	66
CC(OC(=O)CNC(=O)C1CCCCC1)C(=O)NCc1ccccc1 (stereo not given)	i	i	i	i	i	nt
O=C(Nc1ncc(Cc2cccc(Cl)c2)s1)C1CCCO1 (stereo not given)	i	i	i	i	50.3	43.0
COc1cccc(Nc2nc(-c3ccc(O)cc3)cs2)c1	i	nt	i	i	54	53
CCCc1cc(C(=O)N2CCN(C(c3ccccc3)c3ccccc3)CC2)no1	i	i	i	i	i	nt
CN1C(=O)/C(=C2\SC(N3CCCCCC3)=NC2=O)c2ccccc21	i	i	i	i	55	44
CCOC(=O)c1ccc(NC(=O)Nc2ncccc2C)cc1	i	i	i	i	i	nt
Cc1ccccc1NC(=S)N(Cc1cccs1)C1CCCCC1	i	i	i	i	51.2	39.0
Cc1cc(NC(=O)C(C)Sc2nc(-c3ccccc3)cc(=O)[nH]2)no1 (stereo not given)	i	i	i	i	i	nt
COc1ccccc1Nc1nc(-c2ccc3c(c2)NC(=O)CO3)cs1	i	i	i	i	i	nt
Oc1ccccc1/C=N/NC(=S)NC1CC2CC1C1C=CCC21 (stereo not given)	i	i	i	i	74	49
CC(C)c1ccc(NC(=O)C(c2ccccc2)N2CCC3(CC2)OCCO3)cc1 (stereo not given)	i	i	i	i	52	50
C[C@H]1CN(S(=O)(=O)c2ccc3c(c2)OCCO3)CCN1S(=O)(=O)c1c(F)cccc1F	i	i	i	i	51	i
Cc1csc2nc(O)c(C(=O)NCc3ccc4c(c3)OCO4)c(=O)n12	i	i	i	i	75	73
Cc1cc(C=O)c(C)c2c1[nH]c1ccccc12	nt	i	i	nt	nt	nt
Cc1cccc(C(=O)NNC(=O)c2c(O)c3ccccc3n(C)c2=O)c1	i	i	i	i	66.6	i
COc1ccc(NC(=O)c2cccc3c2C(=O)N(C2CCCCC2)C3)cc1	i	i	i	i	i	nt
CCCCN(C(=O)CSc1ncnc2sccc12)c1c(N)n(Cc2ccccc2)c(=O)[nH]c1=O	i	i	i	i	i	nt
SMILES	tim10-1 inh	PfHsp90 yeast 2	V-ATPase pH	TIM10 inh	tim23-1 inh	tim23-1 confirm
CCc1cccc(OCC(=O)N(C)CC(=O)Nc2cccc(F)c2)c1	i	nt	i	i	i	nt
O=C(C[C@H]1C(=O)N(CCc2ccccc2)C[C@@H]1c1ccccc1)Nc1ccccc1	nt	nt	i	nt	nt	nt
NNC(=O)c1n[nH]c2c1CC(C1CCCCC1)CC2 (stereo not given)	i	i	i	i	i	nt
CCOc1ccccc1N1C(=O)c2ccc(C(=O)Nc3cccnc3)cc2C1=O	i	i	i	i	50.2	i
CC(Cc1cccs1)NC(=O)Nc1ccc([N+](=O)[O-])cc1 (stereo not given)	i	i	i	i	i	nt
O=C(COC(=O)c1nc(Cl)c(Cl)c(Cl)c1Cl)NCc1ccccc1	i	nt	i	i	59	58
Cc1cc(CNC(=S)Nc2ccc(Br)cc2Cl)nn1C	i	i	i	i	i	nt
Cc1cc2cc(CNC(=O)c3ccc(C)c([N+](=O)[O-])c3)ccc2[nH]1	i	162.0	i	i	61.8	56.5
Cc1nc(-c2ccc(NC(=O)c3ccc(Br)o3)cc2)cs1	i	i	i	i	61.5	56.1
O=C(NC(=S)NCc1ccccc1)c1ccc2c(c1)OCO2	i	i	i	i	50	43
CC(=O)Oc1c(S(=O)(=O)c2ccc(C)cc2)c(C)nn1-c1ccccc1	i	i	i	i	i	nt
O=C(COc1ccccc1)Nc1cccc(-c2nnc(-c3ccccc3)o2)c1	i	i	i	i	i	nt
Cc1nc(Nc2ccccc2)sc1C(=O)Nc1ccccc1	i	i	i	i	55.1	53.2
CCOC(=O)[C@H]1[C@H]2COc3ccc(Br)cc3[C@@H]2N2C(=O)N(c3ccccc3)C(=O)[C@@]12C	i	i	i	i	50.4	i
COc1ccccc1NC(=S)NCCSc1ccc(Cl)cc1	i	i	i	i	54	50
COc1cc2[nH]c(C(=O)N3CCN(c4ccccc4F)CC3)cc2c(OC)c1OC	i	i	i	i	50.9	i
CCN(CC)C(=O)[C@H]1CC(CC(=O)NCc2ccco2)C(=O)N2CCc3c([nH]c4ccc(OC)cc34)[C@]12C (stereo not given in full)	i	i	i	i	i	nt
O=C(CN1CCN(S(=O)(=O)c2ccc(F)cc2)CC1)Nc1ccc2c(c1)OCCO2	i	i	i	i	i	nt
Cc1ccc(NS(=O)(=O)c2ccc(C)c(NC(=O)c3ccc(S(=O)(=O)N4CCCCCC4)cc3)c2)c(C)c1	nt	nt	i	nt	nt	nt
COc1ccc2c(c1)C(c1ccc([N+](=O)[O-])cc1)=NNC(c1ccco1)=N2	i	i	i	i	52.6	37.0
O=C(O)c1ccc(N=Cc2c(O)ccc3oc4c(c23)CCCC4)cc1	i	i	i	i	65.7	71.2
CCCOc1ccc(Oc2ccc(S(=O)(=O)N3CCN(C)CC3)cn2)cc1	i	i	i	i	i	nt
C/C(=N\OCC(=O)N/N=C/c1ccccc1)c1cccs1	i	i	nt	i	i	nt
CC1CN(c2ccc(NC(=S)NNCCC#N)cc2)CC(C)O1 (stereo not given)	i	i	i	i	i	nt
COc1ccc(F)cc1S(=O)(=O)n1nc(C)cc1C	i	i	i	i	95	i
SMILES	tim10-1 inh	PfHsp90 yeast 2	V-ATPase pH	TIM10 inh	tim23-1 inh	tim23-1 confirm
O=C(Nc1cccc(F)c1)c1cccnc1NCCc1ccccc1	i	i	i	i	53.7	54.0
O=C(CN1C(=O)c2ccccc2S1(=O)=O)c1ccc(Cl)cc1Cl	i	nt	i	i	51	i
Cc1ccccc1OCCCSc1nc2ccccc2[nH]1	i	i	i	i	67.7	64.0
CCC(=O)OCC(=O)[C@@]1(OC(=O)CC)[C@@H](C)C[C@H]2[C@@H]3CCC4=CC(=O)C=C[C@]4(C)[C@@]3(Cl)[C@@H](O)C[C@@]21C	i	i	i	i	55	40
CC1(C)Cc2ccccc2-c2nc(NN)[nH]c(=O)c21	i	i	i	i	51	i
COC(=O)[C@H](Cc1ccccc1)N1C/C=C\COc2c(Cl)cc(Cl)cc2S1(=O)=O	i	i	i	i	52.2	i
CC1(C)Nc2ccccc2C(=O)N1c1ccccc1	i	i	i	i	i	nt
O=C(COc1cccc2cccnc12)Nc1ccccc1N1CCOCC1	i	i	i	i	i	nt
C#CCOc1ccc2c3c(c(=O)oc2c1)CCCC3	i	i	i	i	57.4	49.8
